This is an account of results in the supplement of paper PMC8253809.

Values joined by “and” are separate entries in the source; they are usually repeats but may differ in a detail not shown here. Equal values may be shown once.

The test system of the first assay is HNSC. The assay is described as follows: growth inhibition (% activity, log2 RLU normalised to DMSO / staurosporine); higher = more growth inhibition. The settings on record: 33 µM. In a few lines:
(§1)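 Approved drugs were tested in triplicate at a single final concentration of about 33 μM for 7 days at 37 °C, 5% CO2, on pHGG cell lines and H9-derived neural stem cells. Readout was CellTiter-Glo luminescence, log2-transformed and scaled per plate to % activity between solvent and positive control wells. The median over replicates gives the growth-inhibition value.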
As for `C#C[C@]1(O)C=C[C@H]2[C@@H]3CCC4=CC(=O)CC[C@@H]4[C@H]3CC[C@@]21CC`, the growth inhibition came to 0.901%.
On the same count and under the same terms, under `NCC(O)c1ccc(O)cc1` (stereo not drawn) stands 22.2%.
Take `COc1ccc(OC)c(C(O)C(C)N)c1` (stereo not drawn): the growth inhibition was 1.54%.
The same measure, in the same setting: the figure for `CC(C)c1c(CN(C)C(C)Cc2ccccc2)n(C)n(-c2ccccc2)c1=O` (stereo not drawn) is 48.4%; for `Cc1cccc(C)c1NC1=NCCCS1` it is -4.34%.
The same measure, in the same setting: the figure for `CN(C)C1C(=O)C(C(N)=O)=C(O)C2(O)C(=O)C3=C(O)c4c(O)cccc4C(C)(O)C3CC12` (stereo not drawn) is -1.6%.
On the same count and under the same terms, the figure for `Nc1nc(N)nc(NC2CC2)n1` is 1.21%.
In the case of `C=CC[C@]1(O)CC[C@H]2[C@@H]3CCC4=CC(=O)CCC4=C3C=C[C@@]21C`, the growth inhibition turned out to be 2.23%.
As for `COc1ccc(C(=O)N2CCCC2=O)cc1`, the growth inhibition amounted to 0.808%.
On the same count and under the same terms, under `N[C@@H]1C[C@H]1c1ccccc1.N[C@H]1C[C@@H]1c1ccccc1` stands 3.66%; under `Cn1c(CCCC(=O)O)nc2cc(N(CCCl)CCCl)ccc21`, 48.6%; under `C[C@]12CC[C@H](O)CC1=CC[C@@H]1[C@@H]2CC[C@]2(C)C(=O)CC[C@@H]12`, 3.63%.
For `C[C@@H]1O[C@@H](O[C@H]2C[C@@H](O)[C@]3(CO)[C@H]4[C@H](O)C[C@]5(C)[C@@H](C6=CC(=O)OC6)CC[C@]5(O)[C@@H]4CC[C@]3(O)C2)[C@H](O)[C@H](O)[C@H]1O`, the growth inhibition came out at 59.4%.
Still for that read-out and setting: the figure for `CCC1=C[C@H]2CN3CCc4c([nH]c5ccccc45)[C@](C(=O)OC)(C2)[C@H]13` is -4.27%; for `C[C@]12CC[C@H]3[C@@H](CC[C@@]45O[C@@H]4C(O)=C(C#N)C[C@]35C)[C@@H]1CC[C@@H]2O` it is -3.23%; for `CCCCCCCCCCCCCCCC[n+]1ccccc1` it is 76.6%.
As to `CC(NC(C)(C)C)C(=O)c1cccc(Cl)c1` (stereo not drawn), the growth inhibition was -1.56%.
On the same count and under the same terms, the figure for `C=CCN.ClCC1CO1` (stereo not drawn) is 0.544%; for `CC(O)(CS(=O)(=O)c1ccc(F)cc1)C(=O)Nc1ccc(C#N)c(C(F)(F)F)c1` (stereo not drawn) it is -0.177%; for `C[C@]12CCC(=O)C=C1C=C[C@@H]1[C@@H]2CC[C@@]2(C)[C@H]1CC[C@@]2(O)CCC(=O)O` it is 37.3%.
The same measure, in the same setting: the figure for `Cc1c(N)nc(C(CC(N)=O)NCC(N)C(N)=O)nc1C(=O)NC(C(=O)NC(C)C(O)C(C)C(=O)NC(C(=O)NCCc1nc(-c2nc(C(=O)NCCC[S+](C)C)cs2)cs1)C(C)O)C(O[C@@H]1O[C@@H](CO)[C@@H](O)[C@H](O)[C@@H]1O[C@H]1O[C@H](CO)[C@@H](O)[C@H](OC(N)=O)[C@@H]1O)c1cnc[nH]1` (stereo partly drawn) is 56.5%; for `CC(=O)OC1CN2CCC1CC2` (stereo not drawn) it is 2.31%; for `COc1cc2c(cc1OC)[C@@]13CCN4CC5=CCO[C@H]6CC(=O)N2[C@H]1[C@H]6[C@H]5C[C@H]43` it is 19.6%.
Still for that read-out and setting: under `C/C=C(\C)C(=O)N[C@@H](c1ccccc1)[C@@H](O)C(=O)O[C@H]1C[C@@]2(O)[C@@H](OC(=O)c3ccccc3)[C@@H]3[C@]4(OC(C)=O)CO[C@@H]4C[C@H](O)[C@@]3(C)C(=O)[C@H](OC(C)=O)C(=C1C)C2(C)C` stands 59.9%; under `CN1[C@@H]2C[C@@H](OC(=O)[C@H](CO)c3ccccc3)C[C@H]1[C@@H]1O[C@@H]12`, 23.8%.
With `CC(C)NCC(O)c1ccccc1Cl` (stereo not drawn), the growth inhibition was -2.5%.
As to `CC[C@@]1(O)C(=O)OCc2c1cc1n(c2=O)Cc2cc3ccccc3nc2-1`, the growth inhibition was 65.8%.
For `CN(C)C(=O)Oc1ccc[n+](C)c1`, the growth inhibition was -1.64%.
For `CCN(C)C(=O)Oc1cccc([C@H](C)N(C)C)c1`, the growth inhibition came out at 4.36%.
Same read-out and setting: the figure for `C#C[C@]1(O)CC[C@H]2[C@@H]3CCC4=CC(=O)CC[C@]4(C)[C@H]3CC[C@@]21C` is 5.86%.
With `OC(c1ccccc1)(c1ccccc1)C1CCNCC1`, the growth inhibition was -1.42%.
Consider `O=P1(N(CCCl)CCCl)NCCCO1` (stereo not drawn), for which the growth inhibition was -1.67%.
On the same count and under the same terms, under `CC[C@@H](C(N)=O)N1CCCC1=O` stands -0.905%.
On the same count and under the same terms, the figure for `CN1C(=O)CCS(=O)(=O)C1c1ccc(Cl)cc1` (stereo not drawn) is 2.59%.
Turning to `O=C(O)c1nn(Cc2ccc(Cl)cc2Cl)c2ccccc12`, the growth inhibition was found to be 30.5%.
For `CNC1CC(N)C(O)C(OC2OC(CO)C(O)C3OC4(OC(C(N)CO)C(O)C(O)C4O)OC23)C1O` (stereo not drawn), the growth inhibition was determined as 1.11%.
The same measure, in the same setting: the figure for `CN(C)[C@@H]1C(=O)C(C(N)=O)=C(O)[C@@]2(O)C(=O)C3=C(O)c4c(O)cccc4[C@@](C)(O)[C@H]3[C@H](O)[C@@H]12` is 0.393% and 0.992%.
The same measure, in the same setting: the figure for `O=c1[nH]c2ccccc2n1CCCN1CCC(n2c(=O)[nH]c3cc(Cl)ccc32)CC1` is 1.78%; for `CN1C(=O)COc2c(C(=O)NC3CN4CCC3CC4)cc(Cl)cc21` (stereo not drawn) it is 0.849%.

Another assay relates to SUDIPGIV (diffuse intrinsic pontine glioma line)
The assay is described as above. The note with it: 33 µM. In a few lines: as §1
For `C#C[C@]1(O)C=C[C@H]2[C@@H]3CCC4=CC(=O)CC[C@@H]4[C@H]3CC[C@@]21CC`, the growth inhibition amounted to 0.673%.
On the same count and under the same terms, the figure for `NCC(O)c1ccc(O)cc1` (stereo not drawn) is 1.19%.
`COc1ccc(OC)c(C(O)C(C)N)c1` (stereo not drawn): the growth inhibition was determined as 0.0544%.
On the same count and under the same terms, under `CC(C)c1c(CN(C)C(C)Cc2ccccc2)n(C)n(-c2ccccc2)c1=O` (stereo not drawn) stands 1.4%; under `Cc1cccc(C)c1NC1=NCCCS1`, 2.42%.
On the same count and under the same terms, under `CN(C)C1C(=O)C(C(N)=O)=C(O)C2(O)C(=O)C3=C(O)c4c(O)cccc4C(C)(O)C3CC12` (stereo not drawn) stands 2.83%.
On the same count and under the same terms, the figure for `Nc1nc(N)nc(NC2CC2)n1` is 1.07%.
As to `C=CC[C@]1(O)CC[C@H]2[C@@H]3CCC4=CC(=O)CCC4=C3C=C[C@@]21C`, the growth inhibition stood at 1.08%.
On the same count and under the same terms, the figure for `COc1ccc(C(=O)N2CCCC2=O)cc1` is -2.06%; for `N[C@@H]1C[C@H]1c1ccccc1.N[C@H]1C[C@@H]1c1ccccc1` it is 1.14%; for `Cn1c(CCCC(=O)O)nc2cc(N(CCCl)CCCl)ccc21` it is -0.00689%.
On the same count and under the same terms, under `C[C@]12CC[C@H](O)CC1=CC[C@@H]1[C@@H]2CC[C@]2(C)C(=O)CC[C@@H]12` stands 2.37%; under `C[C@@H]1O[C@@H](O[C@H]2C[C@@H](O)[C@]3(CO)[C@H]4[C@H](O)C[C@]5(C)[C@@H](C6=CC(=O)OC6)CC[C@]5(O)[C@@H]4CC[C@]3(O)C2)[C@H](O)[C@H](O)[C@H]1O`, 60.1%.
Still for that read-out and setting: the figure for `CCC1=C[C@H]2CN3CCc4c([nH]c5ccccc45)[C@](C(=O)OC)(C2)[C@H]13` is 2.26%; for `C[C@]12CC[C@H]3[C@@H](CC[C@@]45O[C@@H]4C(O)=C(C#N)C[C@]35C)[C@@H]1CC[C@@H]2O` it is -0.766%.
`CCCCCCCCCCCCCCCC[n+]1ccccc1`: the growth inhibition amounted to 55.8%.
Still for that read-out and setting: the figure for `CC(NC(C)(C)C)C(=O)c1cccc(Cl)c1` (stereo not drawn) is 0.0304%; for `C=CCN.ClCC1CO1` (stereo not drawn) it is 0.558%; for `CC(O)(CS(=O)(=O)c1ccc(F)cc1)C(=O)Nc1ccc(C#N)c(C(F)(F)F)c1` (stereo not drawn) it is -0.994%.
Still for that read-out and setting: the figure for `C[C@]12CCC(=O)C=C1C=C[C@@H]1[C@@H]2CC[C@@]2(C)[C@H]1CC[C@@]2(O)CCC(=O)O` is -0.186%.
Same read-out and setting: under `Cc1c(N)nc(C(CC(N)=O)NCC(N)C(N)=O)nc1C(=O)NC(C(=O)NC(C)C(O)C(C)C(=O)NC(C(=O)NCCc1nc(-c2nc(C(=O)NCCC[S+](C)C)cs2)cs1)C(C)O)C(O[C@@H]1O[C@@H](CO)[C@@H](O)[C@H](O)[C@@H]1O[C@H]1O[C@H](CO)[C@@H](O)[C@H](OC(N)=O)[C@@H]1O)c1cnc[nH]1` (stereo partly drawn) stands 32.5%.
With `CC(=O)OC1CN2CCC1CC2` (stereo not drawn), the growth inhibition is -0.883%.
On the same count and under the same terms, the figure for `COc1cc2c(cc1OC)[C@@]13CCN4CC5=CCO[C@H]6CC(=O)N2[C@H]1[C@H]6[C@H]5C[C@H]43` is 0.395%; for `C/C=C(\C)C(=O)N[C@@H](c1ccccc1)[C@@H](O)C(=O)O[C@H]1C[C@@]2(O)[C@@H](OC(=O)c3ccccc3)[C@@H]3[C@]4(OC(C)=O)CO[C@@H]4C[C@H](O)[C@@]3(C)C(=O)[C@H](OC(C)=O)C(=C1C)C2(C)C` it is 37%; for `CN1[C@@H]2C[C@@H](OC(=O)[C@H](CO)c3ccccc3)C[C@H]1[C@@H]1O[C@@H]12` it is -3.93%.
For the compound `CC(C)NCC(O)c1ccccc1Cl` (stereo not drawn), the growth inhibition was determined as 0.901%.
On the same count and under the same terms, the figure for `CC[C@@]1(O)C(=O)OCc2c1cc1n(c2=O)Cc2cc3ccccc3nc2-1` is 46.6%; for `CN(C)C(=O)Oc1ccc[n+](C)c1` it is 0.973%.
Regarding `CCN(C)C(=O)Oc1cccc([C@H](C)N(C)C)c1`, the growth inhibition was -1.75%.
With `C#C[C@]1(O)CC[C@H]2[C@@H]3CCC4=CC(=O)CC[C@]4(C)[C@H]3CC[C@@]21C`, the growth inhibition amounted to 0.623%.
Turning to `OC(c1ccccc1)(c1ccccc1)C1CCNCC1`, the growth inhibition is -1.01%.
Same read-out and setting: under `O=P1(N(CCCl)CCCl)NCCCO1` (stereo not drawn) stands -2.17%; under `CC[C@@H](C(N)=O)N1CCCC1=O`, -1.25%; under `CN1C(=O)CCS(=O)(=O)C1c1ccc(Cl)cc1` (stereo not drawn), 0.226%.
Still for that read-out and setting: under `O=C(O)c1nn(Cc2ccc(Cl)cc2Cl)c2ccccc12` stands 3.06%; under `CNC1CC(N)C(O)C(OC2OC(CO)C(O)C3OC4(OC(C(N)CO)C(O)C(O)C4O)OC23)C1O` (stereo not drawn), 3.64%.
The same measure, in the same setting: the figure for `CN(C)[C@@H]1C(=O)C(C(N)=O)=C(O)[C@@]2(O)C(=O)C3=C(O)c4c(O)cccc4[C@@](C)(O)[C@H]3[C@H](O)[C@@H]12` is 2.12% and -1.5%; for `O=c1[nH]c2ccccc2n1CCCN1CCC(n2c(=O)[nH]c3cc(Cl)ccc32)CC1` it is -1.4%.
On to `CN1C(=O)COc2c(C(=O)NC3CN4CCC3CC4)cc(Cl)cc21` (stereo not drawn), for which the growth inhibition is -0.021%.
